Assay outcomes: PubChem BioAssay, National Center for Advancing Translational Sciences (NCATS)
KB-3-1 cytotox = kills parental KB-3-1 adenocarcinoma cells | KB-3-1 viability, CellTiter-Glo ATP luminescence, 72 h | Potency, µM (titrated, usually from 46.1 µM), usual class: cytotoxic | actives 1.4% (n = 400,000); note: nearly all actives have a fitted effect of over 60% in size
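KB-3-1 cells, DMEM (no phenol red) + 10% FBS; compound by pin transfer, 72 h, 37 °C. Readout: CellTiter-Glo luminescence after 10 min. Data normalized, curve-fitted.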
DT40 TDP1 CPT = growth inhibition of DT40 Tdp1-/-;hTDP1 cells with camptothecin (screen for TDP1 inhibitors); chicken DT40 Tdp1-/-;hTDP1 cells + 20 nM CPT, ATP luminescence, 48 h; AID 686979; Potency, µM (titrated, usually from 46.2 µM), for the others: at the highest dose activity change, negative = growth inhibition, most hits filed as inhibitors; actives 12% (n = 420,000); note: nearly all actives have a fitted effect of over 55% in size
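Chicken DT40 Tdp1-/- cells stably complemented with human TDP1 were seeded at 400 cells/well in medium containing 20 nM camptothecin, exposed to pin-transferred compounds, and grown at 37 °C for at least 48 hr. Viability was read as ATP luminescence.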
DT40 TDP1 no CPT = qHTS for Inhibitors of human tyrosyl-DNA phosphodiesterase 1 (TDP1): qHTS in cells in absence of CPT; Potency, µM (series often up to 46.2 µM), for inactives: at the highest dose activity change, negative = growth inhibition, most hits filed as inhibitors; AID 686978, 2013; DT40 Tdp1-/- hTDP1 cells, no CPT, ATP luminescence, 48 h; actives 15% (n = 420,000); note: nearly all actives have a fitted effect of over 55% in size
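Compound effects on proliferation are scored in DT40 Tdp1-/-;hTDP1 cells in the absence of CPT. ATP levels (CellTiter-Glo luminescence) are recorded after a ≥48 hr, 37 °C incubation.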
HT1080-NT tox = kills 2HG-producing HT-1080-NT fibrosarcoma cells. HT-1080-NT fibrosarcoma viability, CellTiter-Glo ATP luminescence, 48 h. Potency, µM (highest dose often 46.1 µM), without a hit: at the top dose activity, negative = less viability, hits mostly cytotoxic. actives 1.6% (n = 360,000). AID 686970;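 note: NT is the 2HG producing partner of a matched IDH1 knockdown line; 0% = DMSO-treated cells and -100% = media-only wells without cells; nearly all actives have a fitted effect of over 55% in size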
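750 cells/well, RPMI + 5% FBS; 2 h settle, compound pin-transfer, 48 h at 37 degrees C. CellTiter-Glo 10 min RT, luminescence. Normalized to DMSO and media-only wells.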
KB-V1 MDR tox = KB-V1 MDR subline cytotoxicity; actives 3.4% (n = 400,000); KB-V1 MDR cells viability, CellTiter-Glo, 72 h; Potency, µM (highest dose often 46.1 µM), actives largely listed as cytotoxic; note: nearly all actives have a fitted effect of over 60% in size
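KB-V1, DMEM (no phenol red) + 10% FBS; cpd pin-transferred, titration series; 72 h, 37 degrees C; CellTiter-Glo, luminescence. Data normalized, curve-fit.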
HT1080 IDH1KD tx = HT-1080 IDH1 knockdown cell toxicity (counter line). HT-1080 IDH1 knockdown viability, ATP luminescence, 48 h. Potency, µM (titrated, usually from 46.1 µM), inactives show at the top dose activity, negative = toxicity, hits mostly cytotoxic. actives 2% (n = 360,000). AID 686971;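 note: 0% = DMSO wells and -100% = cell-free medium wells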
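In this qHTS, HT-1080 cells depleted of IDH1 are exposed for 48 h at 37 °C to compound titrations. Toxicity is scored from CellTiter-Glo luminescence, with DMSO as full viability and medium alone as none.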
The depositor's hits bear a star; i = inactive; u = inconclusive; x = not tested or not shown; [ ] = dose if it differs, or a comment. An excerpt weighted towards active compounds, which were near 19% of everything screened. Calls come from the whole dose curve; as a rule, active = well fitted curve in the direction sought with a large enough effect; inconclusive = small, poorly fitted or top-dose-only effect, or another doubt; inactive = no such curve, though single readings can be large; an effect the other way counts as inactive or inconclusive. Unless noted, % is set by controls: 0 for no effect and ±100 for the full control effect; potency is the fitted concentration of half-maximal effect.

SMILES	KB-3-1 cytotox	DT40 TDP1 CPT	DT40 TDP1 no CPT	HT1080-NT tox	KB-V1 MDR tox	HT1080 IDH1KD tx
Cc1ccccc1N1CCN(C(=O)c2ccc(Oc3ccc(C(F)(F)F)cn3)cc2)CC1	i	8.9µM*	13µM*	4%	i	-4%
Cc1ccc(NC(=O)CN2C(=O)NC3(CCc4ccccc43)C2=O)cc1S(=O)(=O)N1CCCCC1 (stereo not given)	i	u	u	-8%	i	-2%
O=C(CSc1nc2ccccc2c(=O)n1CC1CCCCC1)N1CCOCC1	i	u	u	-5%	i	-7%
COc1cccc(OC)c1C(=O)Nc1cccnc1	i	-11%	1%	10%	i	12%
COc1ccccc1C(=O)N[C@@H]1c2ccccc2C2(CCN(Cc3ccc4c(c3)OCO4)CC2)[C@H]1O	x	-5%[9.04 µM]	u	x	x	x
Cc1ccc(/C=C2\SC(=S)N(/N=C/c3cc([N+](=O)[O-])ccc3O)C2=O)o1	i	u	u	0%	i	-4%
Cc1ccc2oc(C(=O)N(C)Cc3ccc(C)o3)c(C)c2c1	i	8.2µM*	16µM*	-13%	i	0%
CC(=NNc1nc2ccccc2o1)c1ncccn1	1.8µM*	-115%	13µM*	u	u	1.2µM*
C=C(C(=O)c1ccccc1)C(C)CC(=O)c1ccccc1 (stereo not given)	i	23µM*	15µM*	-25%	i	21µM*
COc1ccc(CNc2ccccc2SC)cc1OC	i	u	u	-27%	u	-2%
COC(=O)c1ccc(OC(=O)CS(=O)c2ccccc2[N+](=O)[O-])cc1 (stereo not given)	i	u	26µM*	-3%	i	-4%
CC1=C(C(=O)Nc2cccc(C(=O)NC(C)c3ccccc3)c2)SCCO1 (stereo not given)	i	u	16µM*	-8%	i	-11%
Nc1nc(NCC2CCCO2)nc(Nc2cccc(F)c2)c1[N+](=O)[O-] (stereo not given)	i	u	u	19%	i	6%
COc1ccc(NC(=O)N(C)C[C@H]2OCCCC[C@@H](C)Oc3ccc(N(C)C)cc3C(=O)N([C@H](C)CO)C[C@@H]2C)cc1	u	-27%	u	14%	i	11%
CCC[n+]1c(C)sc2c3c(ccc21)CCCC3	u	1.8µM*	2.3µM*	u	i	u
Cc1c(C(=O)N2CCCCCC2)sc2ncnc(NCC3CCCO3)c12 (stereo not given)	x	-6%	-25%	x	x	x
O=C(CN1Cc2ccccc2C1=O)Nc1ccc2c(c1)OCCO2	i	15%	4%	11%	i	16%
Cc1noc(Cn2c(=O)c3ccccc3n(CC(=O)Nc3ccc(F)cc3F)c2=O)n1	i	u	-5%	x	i	x
CCn1c(=O)c2cc(C(=O)Nc3cc(C)on3)sc2c2ccccc21	i	11%	u	15%	i	12%
CC(=O)O[C@@H]1[C@@H](O)[C@@H](O)[C@H](Oc2c(-c3ccc(O)cc3)oc3c(CC=C(C)C)c(O)cc(O)c3c2=O)O[C@H]1C	i	u	u	u	i	u
C/C(=N\NC(=O)c1cccc(N/N=C(\C)c2cc(O)ccc2O)c1)c1cc(O)ccc1O	u	12µM*	16µM*	23µM*	u	18µM*
O=C(NCC1CCCO1)c1ccc([N+](=O)[O-])o1 (stereo not given)	21µM*	u	-8%	u	u	-28%
Cc1nn(-c2ccccc2)c2c1C(c1ccc([N+](=O)[O-])cc1)C(C#N)=C(N)O2 (stereo not given)	i	15µM*	u	-4%	i	0%
Cc1ccc(O)c(NC(=S)NC(=O)/C=C/c2ccccc2)c1	i	24%	-27%	6%	u	6%
O=C(O)/C=C/C(=O)Nc1ccc(N2CCOCC2)nc1N1CCOCC1	u	21µM*	23µM*	21%	i	10%
